# Source: PubChem BioAssay AID651640 (Broad Institute, 2012)
# Where “and” joins values, the source holds several entries; their conditions need not be identical. Equal entries are not always repeated. The whole screen tested about 350,000 compounds, of which about 6,000 (1.7%) were called active. Inconclusive results (about 5%) are left out. Many of the other results were omitted from the sample, so actives are more common in it than they were. A number with no mark means an inactive call. Cut-off read from the data, not from the text of the source: active = CPE inhibition above about 20% (passing the limit was not always enough); inconclusive = no clear call, values can overlap the other calls; tested in BHK-21 cells.
# Assay: protection of cells from dengue 2 killing – plate reader, single concentration, primary screen (AID 651640);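 note: 0% = median of neutral control wells and 100% = median of positive control wells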
# Settings: DENV2-infected cells, cytopathic effect rescue, at 9.99 µM, hits give high values
row,SMILES,CPE inhibition
1,CC1(c2ccc(Cl)cc2)NC(=O)N(CC(=O)c2ccc3c(c2)OCO3)C1=O (stereo unspecified),14.3%
2,CC(C)c1nc2cc(C(=O)NC(C)c3cnn(C)c3)ccc2o1 (stereo unspecified),1.88%
3,CNC[C@@H]1Oc2cc(C#Cc3ccc(F)cc3)ccc2S(=O)(=O)N([C@@H](C)CO)C[C@H]1C,7.09%
4,C[C@H](O)C#Cc1cnc2c(c1)C(=O)N([C@H](C)CO)C[C@H](C)[C@@H](CN(C)C(=O)Nc1ccc(F)cc1)O2,8.69%
5,C[C@@H]1CN([C@H](C)CO)C(=O)c2cc(C#Cc3cccnc3)cnc2O[C@@H]1CN(C)Cc1ccc(F)cc1,-0.76%
6,CC(C)(C)OC(=O)C[C@@H]1C/C=C\C[C@@H](CC(=O)N[C@H](CO)Cc2ccccc2)C(=O)NCCOC1=O,-7.88%
7,O=C(C[C@H]1C=C[C@@H](NC(=O)Nc2cc(F)ccc2F)[C@@H](CO)O1)NCc1ccc2c(c1)OCO2,3.1%
8,O=C1CC2(CCN(C(=O)COc3ccc(F)cc3)CC2)Oc2ccccc21,29.9% (active)
9,CN1C(=O)c2cc(NS(=O)(=O)c3ccccc3F)ccc2OC[C@@H]2O[C@@H](CC(=O)NC3Cc4ccccc4C3)CC[C@@H]21,11.5%
10,O=C(NCCc1c[nH]c2ccccc12)c1cccc(Br)c1,0.922%
11,C[C@H]1CN([C@@H](C)CO)C(=O)c2cc(-c3ccccc3F)cnc2O[C@@H]1CN(C)C,-7.94%
12,COCC#Cc1ccc([C@H]2[C@H](CO)N3CCCCN(Cc4ccncc4)C[C@@H]23)cc1,3.44%
13,C[C@@H]1CN([C@@H](C)CO)S(=O)(=O)c2ccc(Br)cc2O[C@@H]1CN(C)C(=O)CN(C)C,2.66%
14,O=C([C@@H]1[C@@H](CO)[C@@H]2Cn3c(ccc(-c4cncnc4)c3=O)[C@@H]2N1C(=O)C1CCC1)N1CCCCC1,-0.056%
15,O=C(C[C@@H]1CC[C@H](NS(=O)(=O)c2ccc(F)cc2)[C@@H](CO)O1)NCc1ccccc1F,1.66%
16,N#Cc1ccc(-c2ccc([C@@H]3[C@H]4CNC[C@@H]3N4Cc3cc(F)ccc3F)cc2)cc1,-0.209%
17,Cc1noc(C)c1S(=O)(=O)N(C)C[C@@H]1OCCCC[C@H](C)Oc2ccc(NC(=O)NC3CCCCC3)cc2C(=O)N([C@@H](C)CO)C[C@H]1C,-11.4%
18,C[C@@H]1CN([C@H](C)CO)S(=O)(=O)c2ccc(C#CCC3CCCC3)cc2O[C@H]1CN(C)C(=O)CC1CC1,9.35%
19,COc1ccc(SSc2ccc(OC)cc2C(=O)O)c(C(=O)O)c1,2.7%
20,O=C(C[C@H]1CC[C@H]2[C@@H](COC[C@@H](O)CN2S(=O)(=O)c2ccc(Cl)cc2)O1)NCCN1CCCCC1,23.7% (active)
21,COc1ccc(NC(=O)N(C)C[C@H]2OCCCC[C@H](C)Oc3ccc(NC(=O)c4ccncc4)cc3C(=O)N([C@H](C)CO)C[C@@H]2C)cc1,21.4% (active)

row,SMILES,CPE inhibition
1,CCCCN(C)CCCNC(=O)c1cc(-c2cccs2)nc2ccccc12,41.4% (active)
2,COCC(=O)N1CCCCN2[C@H](CO)[C@@H](c3ccc(-c4ccc(OC)cc4)cc3)[C@@H]2C1,-7.09%
3,C[C@H]1CCCCO[C@H](CN(C)C(=O)CCC(F)(F)F)[C@@H](C)CN([C@@H](C)CO)C(=O)c2cc(NC(=O)Nc3ccc4c(c3)OCO4)ccc2O1,-12.5%
4,C[C@@H]1CN([C@@H](C)CO)C(=O)c2cc(-c3ccccc3F)cnc2O[C@H]1CN(C)C(=O)C1CC1,-2.29%
5,CCNC(=O)C[C@@H]1CC[C@H]2[C@@H](COc3ccc(NC(=O)NC(C)C)cc3C(=O)N2C)O1,-7.53%
6,COC(=O)CN1C(=O)[C@H]2[C@@H](/C=C/c3ccccc3)N3C(=O)CN(Cc4ccccc4)C(=O)[C@@]3(Cc3ccccc3)[C@H]2C1=O,-11.1%
7,C[C@@H]1CN([C@H](C)CO)C(=O)c2cc(NC(=O)Cc3ccccc3)ccc2O[C@H]1CN(C)S(=O)(=O)c1cn(C)cn1,0.292%
8,CC(Oc1cccc(Cl)c1)C(=O)Nc1ccc(S(=O)(=O)Nc2ncccn2)cc1 (stereo unspecified),2.3%
9,CCOc1ccc(Oc2nc(C)cc(OC)n2)nn1,71.4% (active)
10,CCc1nc2c(OCc3cccc(OC)c3)cccn2c1N(C)C(=O)C(C)C,3.81%
11,COc1ccc(NC(=O)N(C)C[C@@H]2OCCCC[C@@H](C)Oc3ccc(NC(=O)NC4CCCCC4)cc3C(=O)N([C@H](C)CO)C[C@@H]2C)cc1,1.54% and 2.7%
12,COc1ccc(OC)c(NC(=O)N[C@H](Cc2ccccc2)C(=O)NN)c1,-9.79%
13,CCCNC(=O)C1(C)CCCN(Cc2cccc(C(F)(F)F)c2)C1 (stereo unspecified),10.8%
14,O=C(CN1CCOCC1)N1CCCCN2[C@H](CO)[C@H](c3ccc(-c4ccccc4)cc3)[C@@H]2C1,6.44%
15,O=C(O)C[C@@H]1CC[C@H](NC(=O)CCN2CCCCC2)[C@H](CO)O1,20.1% (active)
16,CC1C(=O)N(Cc2cn(Cc3ccco3)nn2)CCS(=O)(=O)N1Cc1ccc(-c2cccc(CO)c2)cc1 (stereo unspecified),-5.64%
17,CC(C)NC(=O)N1[C@@H]2CN(C(=O)Nc3ccc(F)cc3)c3ccccc3[C@@H]2[C@@H]1CO,8.2%
18,CS(=O)(=O)N1[C@H](C#N)[C@H](c2ccccc2-c2ccc(F)cc2)[C@@H]1CO,29.1% (active)
19,C[C@@H]1CN([C@H](C)CO)C(=O)c2cc(NS(=O)(=O)c3ccc(F)cc3)ccc2O[C@H]1CN(C)Cc1ccncc1,-0.549%
20,Cc1ccc(S(=O)(=O)N2C[C@@H](C)[C@]3(C2)[C@H](O)[C@H](OC(=O)NCc2ccccc2)C[C@H]2C(=O)N(c4ccccc4)C(=O)[C@H]23)cc1,31.2% (active)
